Assay results published in PubChem BioAssay (NCI).
This is part of a sample that, as a whole, favours compounds with a hit. Of some 83,000 tested, about 20% had one in any assay.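 In brief: 96-well plates, 48 h treatment, single concentration, percent growth endpoint.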 Values without a mark were called inactive. Activity calls are given as the source filed them. How the source made its calls: active means growth percent below 10; inactive means the rest.

Test system: NCI-H460 lung
Experiment: NCI-60 one-dose screen, 48 h (100 = growth as untreated, 0 = no growth, -100 = all killed)
Settings: 10 µM unless noted

Row | SMILES | growth
1 | Cc1[nH]ccc2cc3nc4ccccc4c3cc12 | 8.56% (active)
2 | NS(=O)(=O)c1ccc(-n2ncc3c(N/N=C/c4ccccc4)ncnc32)cc1 | 66.4%
3 | O=C(C(=O)c1cc(Br)ccc1O)c1cc(Br)ccc1O | 39%
4 | COc1ccc(-c2cnc(SCC(=O)Nc3ccc(-c4nc5ccccc5s4)cc3)n2-c2ccc(OC)cc2)cc1 | 110%
5 | N#CSCC1CC(O)(c2ccccc2)C(c2ccccc2)C(c2ccc(Cl)cc2)O1 (stereo not given) | -68.7% (active)
6 | OCc1n(Cc2ccc3ccccc3c2)cc[n+]1Cc1ccc2ccccc2c1 | 53.1%
7 | c1ccc(-c2nc(Nc3nccnn3)c3ccccc3n2)cc1 | 101%
8 | CCOC(=O)/C=C1/SC(=Nc2ccc(C#N)cc2)N(Cc2ccco2)C1=O | 38.9%
9 | Cc1cnc2nc(-c3ccc(N(C)C)cc3)cn2c1 | 114%
10 | COc1ccc2c(c1)c(CC(=O)[Se]C)c(C)n2C(=O)c1ccc(Cl)cc1 | 3.41% (active)
11 | COc1cc(/C=C/C(=O)C(C(=O)/C=C/c2ccc(OC(=O)CCNc3nnc(C)s3)c(OC)c2)C(=O)CCNc2nnc(C)s2)ccc1OC(=O)CCNc1nnc(C)s1 | -29% (active)
12 | O=C1C2C(C(=O)N1CC[Se][Se]CCN1C(=O)C3C(C1=O)[C@H]1C=C[C@@H]3C1)[C@H]1C=C[C@@H]2C1 (stereo not given in full) | -14.9% (active)
13 | COc1ccc(OC)c(CCn2cncc2-c2c[nH]c3cc(Br)ccc23)c1 | 36.7%
14 | CN(C)c1ncnc2c1ncn2C1CCCCO1 (stereo not given) | 113%
15 | COc1ccc2c(c1)sc1nc(-c3ccc(Br)cc3)cn12 | 117%
16 | O=C(Nc1ccccc1OC(=O)c1ccccc1)c1ccccc1 | 98.1%
17 | Cc1csc(C#Cc2cncc(O)c2)n1 | 121%
18 | COc1ccc2nc(NC(=O)CN3CCn4c(nnc4C(F)(F)F)C3)sc2c1 | 99.5%
19 | CCOC(=O)C(Br)=P(c1ccccc1)(c1ccccc1)c1ccccc1 | 116%
20 | C=CCN(/C=C/CN(CC=C)CC=C)CC=C | 105%

Row | SMILES | growth
21 | O=C1NC(=S)S/C1=C\c1cc(Br)ccc1O | 102%
22 | COc1ccc(C(=O)/C=C/c2cccc(Nc3ccnc4cc(Cl)ccc34)c2)cc1 | 31.6%
23 | CCCCCCCCCCOC(C)=O | 110%
24 | O=C1C(=O)c2c(nc3ccc(Cl)cn23)-c2ccccc21 | -100% (active)
25 | CC(=O)OCC(=O)[C@@]1(O)CC[C@H]2[C@@H]3CCC4=CC(=O)CC[C@]4(C)[C@@]3(F)[C@@H](O)C[C@@]21C | 94%
26 | CCc1nn2c(-c3ccc(Cl)cc3C)c(-c3cc(OC)c(OC)c(OC)c3)nc2s1 | 84.8%
27 | COc1cc(/C=C/C(=O)C(C(=O)/C=C/c2ccc(OC(=O)CCNC34CC5CC(CC(C5)C3)C4)c(OC)c2)C(=O)CCNC23CC4CC(CC(C4)C2)C3)ccc1OC(=O)CCNC12CC3CC(CC(C3)C1)C2 (stereo not given) | 7.93% (active)
28 | CN(C)c1ccc(-c2nc3ncc(Br)cc3o2)cc1 | 109%
29 | CCCc1n(Cc2ccc3ccccc3c2)cc[n+]1Cc1ccc2ccccc2c1 | 3.26% (active)
30 | N#Cc1c(-c2ccccc2)cc(-c2ccccc2)n(CCC(=O)O)c1=O | 45.3%
31 | C=C1CCC2C3(C)COC(c4ccccc4)OC3CCC2(C)C1C/C=C1/C(=O)OCC1OC(C)=O (stereo not given) | 103%
32 | O=C(CNC(=O)c1cccc2ccccc12)Nc1ccccc1Cc1ccccc1 | 17.9% [5 µM]
33 | COC(=O)C1=CCC(n2cnc3c(N)ncnc32)O1 (stereo not given) | 121%
34 | O=C(NC1CCCCC1)c1ccc(Nc2ncnc3c2cnn3-c2ccccc2)cc1 | 42.2%
35 | COc1ccc(-c2cc(-c3cccnc3)nc3sc(C(=O)Nc4ccccc4)c(N)c23)cc1OC | 44.3%
36 | Clc1ccc(C2=NN(c3ccc(Cl)cc3)C(c3cccc(Nc4ccnc5cc(Cl)ccc45)c3)C2)cc1 (stereo not given) | 93.1%
37 | CCCCN=C(N)c1ccc(OCCSCCOc2ccc(C(N)=NCCCC)cc2)cc1 | 30.3%
38 | C/C(=C\CCc1ccoc1)CC/C=C(\C)CCCC1COC(=O)C1 (stereo not given) | 98.8%
39 | Oc1c(Cl)cc(Oc2cc(Cl)c(O)c(CN3CCOCC3)c2)cc1CN1CCOCC1 | 93.4%
40 | CCOC(=O)CCN(c1c(Cl)ssc1=O)C(C)C | 106%
